Whole data set: some 18,000 sequences, median “log2 normalized intensity” near 0.36, cut for the highest 2% near 7.3. The full list was thinned out, with the highest values kept by preference.
These sequences were tested against T1, HNF4alpha8 (COS-7 nuclear extract) (Homo sapiens, UniProt P41235-5 1-452) (assay: protein-binding microarray; COS-7 nuclear extract on double-stranded Agilent 4x180k PBM; binding buffer, salt, pH and temperature not given in the material; high values mean tight binding). Conditions: chain copies: 2; label: 3' end of strand 1 on the slide; dsDNA, one strand shown.
T1 sequence: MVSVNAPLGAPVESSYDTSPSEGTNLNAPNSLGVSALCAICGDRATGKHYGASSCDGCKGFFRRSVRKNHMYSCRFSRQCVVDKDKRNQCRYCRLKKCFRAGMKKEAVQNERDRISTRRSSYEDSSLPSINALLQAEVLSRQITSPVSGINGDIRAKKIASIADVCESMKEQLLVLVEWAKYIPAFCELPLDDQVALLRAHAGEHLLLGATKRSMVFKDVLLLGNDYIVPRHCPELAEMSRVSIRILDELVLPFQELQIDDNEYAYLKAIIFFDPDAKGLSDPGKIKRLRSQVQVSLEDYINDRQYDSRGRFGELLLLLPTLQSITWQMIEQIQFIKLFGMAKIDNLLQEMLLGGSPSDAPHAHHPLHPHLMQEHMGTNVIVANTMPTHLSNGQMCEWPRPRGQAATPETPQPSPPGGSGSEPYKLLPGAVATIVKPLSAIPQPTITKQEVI
Method in brief: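 Nuclear extracts of COS-7 cells transiently transfected with a human HNF4α isoform were applied to a custom Agilent SurePrint G3 4x180k array bearing ~44,000 double-stranded ~60-nt test sequences, each in quadruplicate. The bound protein was imaged on an Agilent G2565CA scanner at 2-µm resolution. Binding signal is the normalized, background-corrected gProcessedSignal from Agilent software.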

Row | Sequence | binding signal
1 | GTCCAGAGTTTAAATGACCTCTGCCCTTCCGCCTAGGGAGATTAGAGTATCGGTCGA | 7.43 log2 normalized intensity
2 | TGCCCTTTGGCCCCCAGAGCCCCGTGTCTCGCCTAGGGAGATTAGAGTATCGGTCGA | 5.63 log2 normalized intensity
3 | CCATACCTCTTGCGTGTTATCTATGGAACAGCCTAGGGAGATTAGAGTATCGGTCGA | 1.67 log2 normalized intensity
4 | CCTCCATTAACTAACCTTTGAACCAGATGGGCCTAGGGAGATTAGAGTATCGGTCGA | 5.69 log2 normalized intensity
5 | CATACCAGGTGTAAAGTCTGGCATACAGGGGCCTAGGGAGATTAGAGTATCGGTCGA | 0.00259 log2 normalized intensity
6 | TTTGGGGGTTGGTATTACAAAGCAATCTACGCCTAGGGAGATTAGAGTATCGGTCGA | 0.18 log2 normalized intensity
7 | CAAAACTTTAGGACTTTGAACCTTGGGTCTGCCTAGGGAGATTAGAGTATCGGTCGA | 7.83 log2 normalized intensity
8 | TGCTTCCAAGTTATGCAGACCTTTGCCCTTGCCTAGGGAGATTAGAGTATCGGTCGA | 7.7 log2 normalized intensity
9 | TCTGCTGTACATATTTGCCAAGTGATAAGGGCCTAGGGAGATTAGAGTATCGGTCGA | 1.01 log2 normalized intensity
10 | TCTAACATTTTTGACCTTCAGCATCTTCAAGCCTAGGGAGATTAGAGTATCGGTCGA | 3.81 log2 normalized intensity
11 | AACACCAGCAACCGCCTACCTTTGGACTTCGCCTAGGGAGATTAGAGTATCGGTCGA | 6.25 log2 normalized intensity
12 | TTCCCCTCCCTTCCACCTTTGCCCTCCAAAGCCTAGGGAGATTAGAGTATCGGTCGA | 6.42 log2 normalized intensity
13 | TGGACTTTGGAATTAAGGAGATTTGGCTTTGCCTAGGGAGATTAGAGTATCGGTCGA | 5.99 log2 normalized intensity
14 | CACTGGCTCTGGGGTCAAAGTCCCCTGAGCGCCTAGGGAGATTAGAGTATCGGTCGA | 7.66 log2 normalized intensity
15 | CACTGTCTCAGGGTCCACATTCCAGGAATAGCCTAGGGAGATTAGAGTATCGGTCGA | 2.44 log2 normalized intensity
16 | GACGGGAGGAAAACTGGGCAAAGGTCAGGAGCCTAGGGAGATTAGAGTATCGGTCGA | 5.58 log2 normalized intensity
17 | CGGTGAGGGATTGTTTAGGTACAAAGTCCAGCCTAGGGAGATTAGAGTATCGGTCGA | 8.89 log2 normalized intensity
18 | CCCTGCAATTTGATTTGTATGATCTTGGGTGCCTAGGGAGATTAGAGTATCGGTCGA | 1.73 log2 normalized intensity
19 | CTCCAAACATCTTTGGTATGGACTGATATTGCCTAGGGAGATTAGAGTATCGGTCGA | 1.85 log2 normalized intensity
20 | AAAGGGCAAAGGTCAGCTCATTCCCTAGGGGCCTAGGGAGATTAGAGTATCGGTCGA | 6.71 log2 normalized intensity
21 | CTGGACTTTCCTTTGTTGGGAGACTTTTTAGCCTAGGGAGATTAGAGTATCGGTCGA | 1.45 log2 normalized intensity
22 | CAGCAACACTCTACTACTTGACCTTTGAAAGCCTAGGGAGATTAGAGTATCGGTCGA | 6.62 log2 normalized intensity
23 | TGTGAAGAGTGTGGACTTTCACCTCCACCAGCCTAGGGAGATTAGAGTATCGGTCGA | 6.7 log2 normalized intensity
24 | GTGTGACCTTTGCCTTCTTGACATCTCTCTGCCTAGGGAGATTAGAGTATCGGTCGA | 5.21 log2 normalized intensity

From PMC10726135, “HNF4α isoforms regulate the circadian balance between carbohydrate and lipid metabolism in the liver”
